SENP8 block-1: SENP8 protease inhibition; Q96LD8; purified SENP8, Z-RLRGG-aminoluciferin cleavage, luminescence; inhibition, % at 10 µM; actives 1.2% (n = 330,000); AID 2540; in the data active = inhibition above about 50%
Target sequence (Q96LD8 whole entry, looked up): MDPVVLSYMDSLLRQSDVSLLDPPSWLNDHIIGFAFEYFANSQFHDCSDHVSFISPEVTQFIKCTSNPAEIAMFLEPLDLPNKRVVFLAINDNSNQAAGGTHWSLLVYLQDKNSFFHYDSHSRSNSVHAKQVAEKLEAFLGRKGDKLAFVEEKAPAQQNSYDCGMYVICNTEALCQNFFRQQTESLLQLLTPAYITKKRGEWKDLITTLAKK
Platelet DG rel: platelet dense granule release activity; human platelet-rich plasma, SFLLRN dense granule ATP release, luminescence; inhibition, %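 (compounds screened at 7.5 µM in platelet-rich plasma)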; actives 0.22% (n = 300,000); AID 1663;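 active = mean replicate score, as percent of positive control, at or above 50; inconclusive = mean below 50 but at least one replicate at or above 50; inactive = mean and every replicate below 50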
HSP90 inh: blocks HSP90-mediated luciferase refolding in reticulocyte lysate. actives 0.91% (n = 290,000). inhibition, % at 5.6 µM. AID 1789. Rabbit reticulocyte lysate, luciferase refolding luminescence, 3 h;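 active = inhibition above the screen-wide mean plus 3 SD, computed separately per campaign, cut at about 16% in these data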;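 note: 0% = DMSO wells and 100% = 60 µM geldanamycin wells; inhibitors lower the luminescence because luciferase stays unfolded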
SENP8 block-2: inhibitors of human SENP8 protease; recombinant SENP8, Nedd8 substrate fluorescence; actives 0.64% (n = 360,000); Q96LD8; inhibition, % at 20 µM; in the data active = inhibition mostly above about 40%, no sharp cut-off; inactive = mostly below about 27%
SENP6 block: inhibitors of human SENP6 protease. Q9GZR1. Recombinant SENP6 catalytic domain, aminoluciferin luminescence. inhibition, % at 10 µM. actives 1.8% (n = 330,000);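 active = inhibition above about 50% at the single tested dose, limit read from the data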;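 note: plate controls were DMSO wells with enzyme for no effect and DMSO wells lacking enzyme for full effect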
SENP7 inh: blocks the human protease SENP7; recombinant SENP7, Z-RLRGG-aminoluciferin luminescence, 40 min; AID 434973; actives 1.5% (n = 330,000); inhibition, % at 5 µM; Q9BQF6;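 active = inhibition above about 50% at the single test dose, limit read from the data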;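 note: plate controls were DMSO with enzyme for no effect and no enzyme buffer wells for full effect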
Target sequence (Q9BQF6 706-1050 limits assumed): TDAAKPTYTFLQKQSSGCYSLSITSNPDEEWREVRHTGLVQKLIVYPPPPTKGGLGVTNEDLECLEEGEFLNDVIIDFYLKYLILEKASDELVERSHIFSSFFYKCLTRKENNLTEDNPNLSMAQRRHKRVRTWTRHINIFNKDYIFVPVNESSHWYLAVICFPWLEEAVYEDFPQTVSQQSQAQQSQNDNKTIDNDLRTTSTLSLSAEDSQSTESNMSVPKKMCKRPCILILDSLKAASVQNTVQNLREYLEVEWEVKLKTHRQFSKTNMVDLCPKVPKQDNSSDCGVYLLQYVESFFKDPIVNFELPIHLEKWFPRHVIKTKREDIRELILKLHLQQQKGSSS
An asterisk follows results filed as active; i = inactive; ? = inconclusive; . = not tested or not shown. This is a sample that favours compounds with a hit; in the whole collection about 2.8% have one here.

SMILES	SENP8 block-1	Platelet DG rel	HSP90 inh	SENP8 block-2	SENP6 block	SENP7 inh
CC(C)Oc1ccc(C(=O)Nc2nnc(SCC(=O)N3CCOCC3)s2)cc1	-13	8	16*	-32	19	8
COc1ccc(C2c3c(-c4cc(Cl)c(C)cc4O)n[nH]c3C(=O)N2Cc2cccnc2)cc1OC (stereo unspecified)	-18	72*	2	11	-26	-10
Cn1cc(/C=C(\NC(=O)c2ccccc2Cl)C(=O)NCCCn2ccnc2)c2ccccc21	-6	16	-2	-19	-8	-4
O=c1[nH]c(-c2ccco2)nc2sc3c(c12)CCCC3	11	-7	-6	-53	51*	26
Cc1ccc2nc(-c3ccc(SCC(=O)Nc4ccc5c(c4)OCCO5)nc3)[nH]c2c1	-11	0	-2	-372	-27	51*
CC[n+]1c(/C=C/c2ccc(N(C)C)cc2)ccc2ccccc21	.	6	-4	47*	.	.
CCc1c(O)nc2sc3ccccc3n2c1=O	1	-3	-2	40*	-3	0
CC1(C(=O)NS(=O)(=O)c2cccs2)CCN1C(=O)CC1CC1 (stereo unspecified)	.	.	.	-4	.	.
Cc1cccc(NC(=O)CSc2nnnn2-c2ccc3c(c2)OCCO3)n1	-5	-4	4	11	-4	1
COc1cccc(OC)c1C(=O)NCCc1ccccc1	-1	-2	.	3	1	-2
CC(=O)Nc1ccc(-c2ccnc3c2CC(C)(C(=O)NCc2ccc(F)c(F)c2)O3)cc1 (stereo unspecified)	.	.	.	-3	.	.
Oc1ccc(/C=N/N2CCCCC2)cc1O	-11	5	-3	45*	-2	-3
CC1=NN(c2ccccc2)C(=O)/C1=C\c1cc(C)n(C)c1C	3	-11	4	44*	15	-2
Cc1nn(-c2ccccc2)c2c1C(c1ccncc1)C(C#N)=C(N)O2 (stereo unspecified)	0	-9	2	7	-1	-6
CCOC(=O)c1ccc(NC(=O)CCc2ccc(C)o2)cc1	-10	62*	2	-1	-4	-7
O=[N+]([O-])c1c(Nc2ccccn2)cc(Cl)c2nonc12	43	59*	12	68*	87*	95*
CCN(CC)S(=O)(=O)c1cccc(-n2c(O)c(C=Nc3ccccc3C(=O)O)c3ccccc3c2=O)c1	4	7	0	-30	18	9
O=[N+]([O-])c1ccc2nc(-c3ccc(Cl)cc3)n(OCc3ccccc3)c2c1	16	-6	-2	-2	75*	60*
CC(/C=C/c1ccccc1)=N/O	-18	.	-3	21	24	1
COc1ccc(NC(=O)CSCC(=O)Nc2sccc2C#N)cc1	7	-1	.	0	-4	-18
O=C/C=C/c1c(-c2ccccc2)cc2oc3ccccc3cc1-2	5	1	2	-101	8	8
COc1cccc(-c2cc(C(F)(F)F)c3c(N)c(C#N)sc3n2)c1	0	-2	-1	.	2	86*
Cn1c(CNc2ccccc2O)nc2ccccc21	-7	3	1	13	10	28
CC1=NN(c2ccccc2)C(=O)/C1=C/C=C/c1ccc(N(C)C)cc1	.	15	-7	38*	.	.
O=[N+]([O-])c1cccc(-c2nc3ccc([N+](=O)[O-])cc3[nH]2)c1	94*	6	3	15	99*	93*
SMILES	SENP8 block-1	Platelet DG rel	HSP90 inh	SENP8 block-2	SENP6 block	SENP7 inh
Oc1cccc(/C=N/Nc2nn3cnnc3c3ccccc23)c1	-6	57*	2	-50	-10	-10
CCOC(=O)c1nn(-c2ccccc2)cc1O	10	-2	-1	-38	-7	2
O=C(O)CCNc1cc(N2CCN(C(=O)c3ccco3)CC2)c2noc3c2c1C(=O)c1ccccc1-3	36	-3	2	70*	51*	35
CCOc1ccccc1OCCC(=O)OCC(=O)Nc1c(C)nn(-c2ccccc2)c1C	-1	-2	.	1	0	7
COc1cccc(-c2ccc3nnc(SCC(=O)Nc4ccc(NC(C)=O)cc4)n3n2)c1	3	-4	.	-32	-6	5
Nc1ccc(C#Cc2ccccc2)cc1	3	15	-4	-7	33	13
Cc1c(N=Cc2nc3ccccc3[nH]2)c(=O)n(-c2ccccc2)n1C	16	4	3	22	-5	1
O=S(=O)(c1ccccc1)N1CC2CC(Br)C(Br)CC21 (stereo unspecified)	.	.	.	14	.	.
CCN(CC)C(=O)[C@H]1C[C@H](CC(=O)NCc2ccc(OC)c(OC)c2)C(=O)N2CCc3c([nH]c4ccc(Cl)cc34)[C@]12C	.	.	.	9	.	11
Cc1cc(NC(=O)CSCC(=O)Nc2ccccc2N2CCCCC2)no1	4	50*	.	8	-1	2
CN1OC[C@@H]2CN(S(=O)(=O)c3ccccc3)[C@H](c3ccc(-n4ccnc4)cc3)C[C@@H]21	.	.	.	8	.	.
O=[N+]([O-])c1ccc(O)c(/C=N/NC2=NS(=O)(=O)c3ccccc32)c1	82*	6	3	-103	86*	95*
CCCC(=O)NC(c1cccs1)c1cc([N+](=O)[O-])c2cccnc2c1O (stereo unspecified)	.	-8	-2	52*	.	.
CCCCN(C(=O)C1CCCC1)c1c(N)n(CC(C)C)c(=O)[nH]c1=O	-1	.	.	-9	5	9
CN1C=C/C(=C\c2cc[n+](C)c3ccccc23)c2ccccc21	.	3	17*	-16	.	.
O=C1C(NS(=O)(=O)c2cccs2)=C(N2CCN(c3cccc(C(F)(F)F)c3)CC2)C(=O)c2ccccc21	6	12	3	56*	6	24
CC1CCCC(C)N1/N=C/c1ccc(O)c(O)c1 (stereo unspecified)	12	-3	-3	51*	1	8
Cc1cc(C)cc(C(=O)Nc2ccc(N3CCCC3)cc2)c1	66*	-7	-2	12	74*	56*
COc1ccc(NC(=O)N(CCO)Cc2cc3c(C)cc(C)cc3[nH]c2=O)cc1	-1	-5	2	-12	0	0
Cc1ccc(NC2C(=O)NC(=O)NC2=O)cc1	.	.	.	72*	.	.
C=CCNc1ncnc2c1ncn2[C@H]1CN(Cc2ccc(-c3ccccc3)cc2)C[C@@H](CO)O1	.	.	.	4	.	.
O=C(COc1ccccc1[N+](=O)[O-])N/N=C/c1cccc(OC(=O)c2ccc3c(c2)OCO3)c1	42	0	6	10	71*	77*
O=[N+]([O-])c1ccc(O)c(/C=N/Nc2ccc(Cl)nn2)c1	27	5	0	20	54*	-7
COc1ccc(C(=O)/C(=C/c2cccs2)c2nc3ccccc3o2)cc1	5	-2	17*	25	-12	5
CC(C)Cn1[nH]c2c3c(ccc2c1=O)C(=O)c1ccccc1C3=O	7	-35	-1	43*	27	7

Screening results from PubChem BioAssay.
